Reference: PubChem BioAssay AID504840 (Johns Hopkins Ion Channel Center, 2011)
Hit rate of the full screen: of about 1,500 compounds, about 890 (59%) were called active.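 How the source made its calls: active means inhibition of the choline-evoked signal at any tested dose together with a fitted dose-response curve; inactive means no inhibition at any dose or no curve.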 So high a share suggests a set chosen from earlier hits. A selection follows. Potency and affinity values are given separately.

These molecules were tested against High affinity choline transporter 1 (Homo sapiens) (UniProt Q9GZV3) (assay: human choline transporter blockers, potency – cell-based, 5-point CRC, membrane potential dye, dose response (AID 504840;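 further: 0% = buffer-only response and 100% = EC90 choline response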)). Settings: HEK293-CHT, choline-induced depolarization, CHT with LV-to-AA double alanine mutation; series mostly up to 37 µM; inhibition: at the top concentration.
High affinity choline transporter 1 (Homo sapiens), sequence (Q9GZV3 whole entry, looked up): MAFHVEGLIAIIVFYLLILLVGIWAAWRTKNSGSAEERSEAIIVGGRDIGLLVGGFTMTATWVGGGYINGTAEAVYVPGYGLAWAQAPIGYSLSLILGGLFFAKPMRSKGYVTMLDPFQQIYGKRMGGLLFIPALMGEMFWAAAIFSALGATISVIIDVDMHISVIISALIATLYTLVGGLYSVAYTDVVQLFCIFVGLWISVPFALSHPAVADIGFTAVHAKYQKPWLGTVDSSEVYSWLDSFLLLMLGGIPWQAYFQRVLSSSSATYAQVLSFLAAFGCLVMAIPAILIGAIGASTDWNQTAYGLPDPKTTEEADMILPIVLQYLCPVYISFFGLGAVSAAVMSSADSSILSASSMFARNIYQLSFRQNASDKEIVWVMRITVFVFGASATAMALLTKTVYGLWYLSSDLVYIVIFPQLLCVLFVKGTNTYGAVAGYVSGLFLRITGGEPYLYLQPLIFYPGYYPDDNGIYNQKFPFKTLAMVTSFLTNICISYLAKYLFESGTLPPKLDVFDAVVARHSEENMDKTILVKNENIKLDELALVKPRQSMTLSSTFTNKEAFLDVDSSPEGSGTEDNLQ

inhibition, inactive:
O=C(Nc1cc([N+](=O)[O-])ccc1O)c1cccc([N+](=O)[O-])c1 90%, Oc1ccc(-c2nc(-c3ccc(O)c(O)c3)cs2)cc1 53.7%, Cc1cccc2sc(N(CCCN(C)C)C(=O)c3ccc(Cl)s3)nc12 74.2%, Cc1oc(C(=O)O)cc1COc1ccc2c3c(c(=O)oc2c1C)CCC3 41.9%, O=[N+]([O-])c1ccc(O)c(/C=N/NC2=NS(=O)(=O)c3ccccc32)c1 16.4%, O=c1c2cc(NC(=S)NC3CCCCC3)ccc2nc2n1CCCCC2 47.6%, c1cc(Nc2ncnc3sccc23)cc(-c2nnc3n2CCCCC3)c1 24.7%, CCCn1c(=O)c2c(nc3n2CCCN3CCc2ccc(OC)c(OC)c2)n(C)c1=O 29.8%, O=C(NNc1ccc(C(F)(F)F)cc1[N+](=O)[O-])c1ccc(NS(=O)(=O)c2ccc(F)cc2)cc1 51.3%, O=C(NNc1nc(-c2ccccc2)cs1)c1ccc(F)cc1 28.9%, O=C(NCc1nc(-c2ccccc2)cs1)c1ccccc1 21.2%, C=CCNC(=O)c1onc(CSc2ccc(C(C)C)cc2)c1C(=O)O 30.3%, CC(=O)C(Sc1nn(C)c(=S)s1)C(=O)Nc1ccccc1 (stereo not given) 29.4%, CN1CCN(CCOCCOc2ccc(Br)cc2Cl)CC1 45.8%, CCOc1cc(/C=C2\N=C(SC)SC2=O)cc([N+](=O)[O-])c1OC(C)=O 33.6%, COC(=O)C(C)Sc1nc2c(c(=O)[nH]c(=O)n2C)n1CCC(C)C (stereo not given) 72.7%, O=S(=O)(Nc1nc(-c2ccccc2)cs1)c1cccc(C(F)(F)F)c1 42.7%, O=C(Nc1nc(-c2ccccc2)cs1)c1ccc(=O)[nH]c1 6.87%, N#Cc1ccc(C2=NC(C(F)(F)F)(C(F)(F)F)c3c(n(Cc4ccco4)c(=O)[nH]c3=O)N2)cc1 39.9%, O=C(Nc1ccc(S(=O)(=O)NC2=NCCCCC2)cc1)C1COc2ccccc2O1 (stereo not given) 62.6%, O=C(CC1C(=O)NCCN1C(=O)Nc1ccccc1)Nc1cc(Cl)cc(Cl)c1 (stereo not given) 76.1%, CCCCc1cc(=O)oc2cc(O)cc(O)c12 64.4%, CN1CCN(CC(=O)Nc2nc(-c3c[nH]c4ccccc34)cs2)CC1 53.4%, Nc1cc(N2CCCCCC2)c2nonc2c1[N+](=O)[O-] 29.7%, O=C(NNc1ccc([N+](=O)[O-])cc1[N+](=O)[O-])c1ccco1 22.7%, COc1ccc2c(c1)c(C(O)CN1CCC(Cc3ccccc3)CC1)c(C)n2C (stereo not given) 55.5%, CC1(C)c2cc(Cl)ccc2-n2c1cc(O)c(-c1ccccc1)c2=O 52.8%, CCOC(=O)c1c(CCl)nc2ccccc2c1C 36.3%, CCCCCn1c(CCNC(=O)CCC)nc2ccccc21 29%, Cc1occc1C(=O)NNC(=S)NC(=O)COc1ccc(Cl)cc1Cl -0.912%, Cc1occc1C(=O)NNS(=O)(=O)c1ccc([N+](=O)[O-])cc1 27.5%, O=C(O)c1ccccc1-c1ccccc1C(=O)Nc1ccc(-c2nc3cc(Cl)ccc3o2)cc1 65.3%, Cc1cccc(N2CCN(C(=O)C3CCN(c4ncnc5c4nc4n5CCCCC4)CC3)CC2C)c1 (stereo not given) 52.8%, CCn1c(SCC(=O)c2ccccc2)nnc1-c1cccs1 35%, CCC(Sc1nnc(-c2ccc(C)c(Cl)c2)n1CC)C(=O)Nc1nccs1 (stereo not given) 44.4%, Cc1c(O)ccc(/C(Cc2ccc3ccccc3n2)=N\N)c1O 12.5%, C=CCNc1nc(SCC=C)nc2ccsc12 97.9%, N#C/C(=C(/O)CCl)c1nc(-c2ccccc2)cs1 86.7%, O=C(c1cccc(Oc2ccc([N+](=O)[O-])cc2Cl)c1)N1CCCCC1 39%, COc1ccc(Nc2nc3ccccc3n2C)cc1 50.8%, O=C(Nc1ccc(Br)cc1Cl)Nn1cnnc1 45.4%, S=C(NCc1ccccn1)Nc1ccc(Cl)cc1Cl 33.7%, COc1ccc(CN(C(=O)c2ccc3c(c2)OCCO3)C(C(=O)NC2CCCCC2)c2ccc3ncccc3c2)cc1 (stereo not given) 76.3%, COc1ccc(CN(C(=O)c2cccs2)C(C(=O)NC2CCCCC2)c2ccc3ncccc3c2)cc1 (stereo not given) 63%, O=C(NC1CCCCC1)C(c1ccc2ncccc2c1)N(Cc1ccc(F)cc1)C(=O)c1ccc2c(c1)OCCO2 (stereo not given) 42.8%, O=C(NCCc1ccc2c(c1)OCCO2)c1cc2ccccc2o1 39.6%, NC1=NC2(CCCCCC2)n2c(nc3ccccc32)N1 81.2%, Cc1ccc(-c2csc3ncn(CC#N)c(=O)c23)cc1 39.8%, CC1=C(C(=O)Nc2cccc(C(=O)NC3CCCC(C)C3C)c2)SCCO1 (stereo not given) 47.5%, Cc1ccc(NNC(=O)c2cccs2)cc1Cl 54.2%, Cc1ccc(Nc2cc(C(=O)NCCCN3CCOCC3)c3ccccc3n2)cc1C 52.7%, CCNc1nc2[nH]c(=O)c3c(c2s1)OC(N)=C(C#N)C3c1ccc(C)cc1 (stereo not given) 46.1%, Cc1noc(C)c1COC(=O)c1ccc(F)c(S(=O)(=O)N2CCCCC2)c1 32.3%, CCc1nnc(NC(=O)c2cc(S(=O)(=O)N(CC)CC)ccc2Cl)s1 49.4%, CC[N+]1(CC)CC2=Cc3c(ccc4ccccc34)CC2C1 (stereo not given) 54.8%, O=C(CN1CCN(Cc2ccc(Cl)cc2)CC1)N1CCc2ccccc21 43%, CCc1ccc(NCc2nc(-c3ccccc3)no2)cc1 39.8%, Cc1ccc(-c2noc(CNc3ccccc3)n2)cc1 48.7%, O=C(CCCN1C(=O)CSc2ncccc21)N1CCN(c2cccc(C(F)(F)F)c2)CC1 88.7%, COC(=O)c1ccc(C(=O)N2CCCC(Nc3ccc(C(C)C)cc3)C2)nc1 (stereo not given) 38.6%, CC(C)c1cc(C(=O)N2CCCC(CCC(=O)N3CCN(c4ccccn4)CC3)C2)no1 (stereo not given) 43.1%, O=C(c1cc(COc2ccc(F)cc2Cl)on1)N1CCC(c2ccncc2)CC1 57.7%, CCN(Cc1ccncc1)C(=O)c1cc(COc2c(C)cccc2C)on1 45.7%, CC(C)n1cnc2c(N(C)c3cccc(Cl)c3)nc(N(CCO)CCO)nc21 53.9%, N#C/C(=N\Nc1ccc(F)cc1)C(=O)C1CC1 29.1%, N#C/C(=N\Nc1ccc([N+](=O)[O-])cc1)C(N)=S 130%, CC(NC(=O)C1c2ccccc2Oc2ccccc21)C1CCCO1 (stereo not given) -6.34%, CN(Cc1ccccc1)c1ccc(C(CC(N)=O)NC(=O)c2ccc(Br)cc2)cc1[N+](=O)[O-] (stereo not given) 38.3%, O=C(O)c1ccc(N2C(=O)CSC2=S)cc1 19%, O=C(CCC(=O)N1CCN(c2ccccc2F)CC1)N1CCN(c2ccc(F)cc2)CC1 19.3%, CCC(=O)Nc1cc(Cl)ccc1N1CCN(C(=O)CC)CC1 26.7%, Cc1ccc(Cl)cc1N1CCN(C(=O)Cc2c(C(=O)O)[nH]c3ccc(Cl)cc23)CC1 49.7%, NC(N)=N/N=C/c1ccc(Cl)c(Cl)c1 56.4%, O=C1OCCC1Sc1nc(-c2ccccc2)cs1 (stereo not given) 55.7%, Cc1csc(C(C#N)C(=O)c2cc3ccccc3o2)n1 (stereo not given) 24.7%, CC(C)n1c(=S)[nH]c2cc(C(F)(F)F)ccc21 44.1%, CCCCNS(=O)(=O)c1ccc(NC(=O)c2c(-c3ccccc3Cl)noc2C)cc1 29.5%, Cc1noc(NC(=O)c2c(-c3c(Cl)cccc3Cl)noc2C)c1[N+](=O)[O-] 39.3%, Cc1cc(C)cc(OCC(O)CN2CCC(CN3C(=O)c4cccc5cccc(c45)C3=O)CC2)c1 (stereo not given) 36.8%, OCC1OC(n2cnc3c(NC4CCCCC4)ncnc32)C(O)C1O (stereo not given) 46.6%, CC(=O)c1ccc(Nc2nc(NCCO)nc(OC(C(F)(F)F)C(F)(F)F)n2)cc1 23.8%, CC1CCN(CCCNC(=O)CN2C(=O)CSc3ccc(S(=O)(=O)N4CCCCC4)cc32)CC1 53.7%, CCCCN(C)CCNC(=O)CN1C(=O)CSc2ccc(S(=O)(=O)N3CCCC3)cc21 52.2%, Cc1ccc(-c2csc3ncnc(N4CCN(C)CC4)c23)cc1C 53.4%, Cc1ccc(-c2csc3ncnc(-n4cnc5ccccc54)c23)cc1 85%, Cc1ccc(-c2csc3ncnc(-n4nnc5ccccc54)c23)cc1 57.5%, O=C(O)CCN1C(=O)CC(N2C(=O)/C(=C/c3ccc(Cl)cc3)SC2=S)C1=O (stereo not given) 49.9%, COc1ccc(-c2csc3ncnc(NCCCO)c23)cc1 52.9%, CCCNC(=O)N1CCCC(C(=O)c2cccc(Cl)c2)C1 (stereo not given) 6.87%, Cc1cc(O)ccc1NS(=O)(=O)c1ccc2c3c(cccc13)C(=O)N2 38.9%, CCOC(=O)Cc1csc(N/C(=N/S(=O)(=O)c2ccc(F)cc2F)c2ccccc2)n1 11%, CC1Cc2ccccc2N1C(=O)COC(=O)c1ccc(O)cc1 (stereo not given) 24.7%, CC[C@H](CO)Nc1nc(Nc2cccc(Cl)c2)c2ncn(C(C)C)c2n1 33.4%, COc1cc2c(cc1OC)/C(=C/C(=O)c1ccccc1F)NCC2 49.9%, CCCCCn1c(=O)c(F)cn(Cc2ccc(OC)c([N+](=O)[O-])c2)c1=O 58.7%, Cn1c(-c2ccccc2)cnc1SCc1nc2ccccc2c(=O)[nH]1 30.3%, N#Cc1ccccc1COC(=O)c1cccnc1N 41.7%, CC1=C(C(=O)NC(C)C)C2(CCC(C)CC2)OC1=O (stereo not given) -0.294%, O=C1/C(=C/c2ccc(F)cc2)SC(=S)N1NS(=O)(=O)c1ccccc1 40.3%, COc1ccc(/C=C2/SC(=S)N(NS(=O)(=O)c3ccccc3)C2=O)cc1 41.8%, CCOc1ccc(/C=C2\SC(=S)N(NS(=O)(=O)c3ccc(C)cc3)C2=O)cc1OC 72.1%, COc1cc(C=O)ccc1OCCOCCOc1ccccc1Cl 22.1%, Cc1ccc(C(=O)Nc2cccc(C(F)(F)F)c2)cc1NC(=O)c1csc(-c2ccncc2)n1 21.5%, Cc1ccc(NC(=O)COC(=O)CN2C(=O)COc3ccccc32)cc1 56.4%, CCOc1ncccc1C(=O)NCC1COc2ccccc2O1 (stereo not given) 15.3%, CC1(C)CC2CC(C)(CN2C(=O)CCCN2C(=O)c3ccccc3C2=O)C1 (stereo not given) 53.6%, CCOc1cccc(-c2nn(-c3ccccc3)cc2/C=C(/C#N)C(=O)NCCCn2ccnc2)c1 28.6%, Cc1c(CCC(=O)NCCCn2ccnc2)c(=O)oc2c(C)c3occ(C(C)(C)C)c3cc12 76.5%, O=C(O)c1ccc(N/N=C/c2cn(-c3ccccc3)nc2-c2cccs2)cc1 55.5%, Cc1ccc2nc(-c3ccccc3)cc(C(=O)NCCCn3ccnc3)c2c1 63%
